Activity calls are given as the source filed them. Rule for the calls: active = hit-call score of the fitted dose curve at least 0.9, where 1 is the maximum; inactive = score below 0.9.

Read-out in this test: Intercellular Adhesion Molecule 1 (ICAM1), ICAM1 (gene 3383)
Description: BSK_3C_ICAM1: BioMAP Diversity Plus: 3C Assay for Intercellular Adhesion Molecule 1 (ICAM1) Biomarker Activity (AID 2283003). The note with it: primary human endothelial cells (HUVEC); actives raise or lower the signal. As to the method:
BSK_3C is a cell-based, multiplexed-readout assay that uses umbilical vein endothelium, a human vascular primary cell, with measurements taken at 24 hours after chemical dosing in a 96-well plate.BSK_3C_ICAM1 is an assay component measured in the BSK_3C assay. It measures ICAM-1 antibody related to regulation of gene expression using ELISA technology.Data from the assay component BSK_3C_ICAM1 was analyzed into 1 assay endpoint. This assay endpoint, BSK_3C_ICAM1, was analyzed with bidirectional fitting relative to DMSO as the negative control and baseline of activity. Using a type of binding reporter, gain or loss-of-signal activity can be used to understand changes in the signaling as they relate to the gene ICAM1. Furthermore, this assay endpoint can be referred to as a primary readout, because this assay has produced multiple assay endpoints where this one serves a signaling function. To generalize the intended target to other relatable targets, this assay endpoint is annotated to the cell adhesion molecules intended target family, where the subfamily is Immunoglobulin CAM.
The levels of cell surface (or secreted, indicated by the prefix "s") biomarker endpoints were measured by ELISA. Overt cytotoxicity to cells in confluent adherent cultures (all systems other than the BT system) was assessed by measuring total protein levels using sulforhodamine B (SRB) staining in parallel cultures at the time of biomarker measurements, indicated as SRB endpoints. For proliferation assays for adherent cell types, individual cell types are cultured at sub-confluence and relative cell numbers quantified by SRB staining at time points optimized for each system (48 h: 3C and CASM3C systems; 72 h: BT and HDF3CGF systems; 96 h: SAg system). SRB was performed by staining cells with 0.1% SRB after fixation with 10% TCA and reading wells at 560 nm.Viability and proliferation of PBMC (T cells) was quantified by Alamar Blue reduction for the SAg and BT systems. For PBMC viability (referred to as PBMC Cytotoxicity within the assay endpoint names), cells were plated (75,000/well in a 96-well plate) and then chemical samples added for 1 h before addition of activators, SEB and TSST-1 (20 ng/mL final concentration each). Cells were incubated for 90 h. Then, Alamar Blue (20 uL/well) (Invitrogen, Cat DAL1100) was added for 6 h, and the plates were read with a fluorescence microplate reader at 546/580 nm (excitation/emission). For PBMC proliferation, cells were plated and activated as above but incubated for only 16 h prior to addition of Alamar Blue. Plates were read after 6 h.
For `CC(C)(C)OOC(=O)c1ccccc1`, the outcome was inactive.
Regarding `CC(C)(C)OOC(C)(C)CCC(C)(C)OOC(C)(C)C`, the result was inactive.
The AC50 is the concentration at which the activity in the assay is half-maximal. `O=[N+]([O-])C(Br)(CO)CO`: the AC50 was 33.4 µM (active).
Regarding `Oc1ccccc1Cl`, the result was inactive.
Same read-out and setting: under `C[C@]12C=CC3=C4CCC(=O)C=C4CC[C@H]3[C@@H]1CC[C@@H]2O` stands “inactive”.
On to `ClC1=C(Cl)C2(Cl)C3C(Cl)C=CC3C1(Cl)C2(Cl)Cl` (stereo not given), for which the AC50 was 30.2 µM (active).
As for `Nc1ccc(Cc2ccc(N)cc2)cc1`, the result was inactive.
On to `CN(C)c1ccccc1`, for which the outcome was inactive.
For `CCNS(=O)(=O)C(F)(F)C(F)(F)C(F)(F)C(F)(F)C(F)(F)C(F)(F)C(F)(F)C(F)(F)F`, the outcome was inactive.
For the molecule `Cn1cc(-c2ccccc2)c(=O)c(-c2cccc(C(F)(F)F)c2)c1`, the outcome was inactive.
As for `[O-][Cl+]O`, the result was inactive.
Still for that read-out and setting: to `COP(=S)(OC)SCN1C(=O)c2ccccc2C1=O` belongs “inactive”; to `CC(C)N(Cc1ccccc1)C(=O)C(C)(C)C`, “inactive”; to `COC(=O)Nc1nc2ccccc2[nH]1`, “inactive”.
For `O=C(Oc1ccc(Br)cc1)N1CCN2CCC1CC2`, the outcome was inactive.
Consider `C1=Cc2cccc3cccc1c23`, for which the outcome was inactive.
As for `c1ccc(C2CO2)cc1` (stereo not given), the result was inactive.
For `CCOc1cccc(C2(N3CCN(c4ccccc4)CC3)CCC(C)CC2)c1` (stereo not given), the result was inactive.
As to `CC(C)(O)c1cnn2c(-c3ccc(F)c(-c4c(F)cccc4C#N)c3)cnc2n1`, the outcome was inactive.
For `[As]#[In]`, the result was inactive.
For `N#CC(Br)Br`, the outcome was inactive.
Take `C[N+](C)(C)CC1CO1` (stereo not given): the result was inactive.
Consider `CS(=O)(=O)NC(=O)c1cc(Oc2ccc(C(F)(F)F)cc2Cl)ccc1[N+](=O)[O-]`, for which the result was inactive.
Still for that read-out and setting: under `Cc1cc(N=Nc2ccccc2C)ccc1N` stands “inactive”; under `Cc1ccc(N)c(N)c1`, “inactive”.
Same read-out and setting: to `O=P(OCCCl)(OCCCl)OCCCl` belongs “inactive”; to `CN(C)[C@@H]1C(=O)C(C(N)=O)=C(O)[C@@]2(O)C(=O)C3=C(O)c4c(O)cccc4[C@@](C)(O)[C@H]3C[C@@H]12`, “inactive”.
Turning to `Clc1ccccc1Cl`, the result was inactive.
For the molecule `C=CCc1ccc2c(c1)OCO2`, the result was inactive.
As to `CCN(CC)CCO`, the result was inactive.
As to `c1ccc(N=Nc2ccccc2)cc1`, the result was inactive.
Same read-out and setting: to `CO[C@@H]1[C@H](OC(=O)NC(=O)CCl)CC[C@]2(CO2)[C@H]1[C@@]1(C)O[C@@H]1CC=C(C)C` belongs “inactive”; to `O=C1CCCO1`, “inactive”; to `Nc1ccc(Oc2ccc(N)cc2)cc1`, “inactive”.
With `CCCCCCCCOC(=O)c1ccc(C(=O)OCCCCCCCC)c(C(=O)OCCCCCCCC)c1`, the result was inactive.
For `CCCCOC(=O)c1ccccc1C(=O)OCc1ccccc1`, the outcome was inactive.
With `CNC(=O)Oc1cccc2c1OC(C)(C)C2`, the result was inactive.
The same measure, in the same setting: to `O=C(Nc1ccccc1)c1ccccc1I` belongs “inactive”.
Consider `CC(O)CCO` (stereo not given), for which the outcome was inactive.
In the case of `c1ccc2c(c1)oc1ccccc12`, the outcome was inactive.

Source of the values: PubChem BioAssay (EPA / NIEHS).
